Rows were chosen to be rich in hits. Some 1.5% of all compounds tested hit in one or more screens of this group.
PP1 counter: PP1-alpha phosphatase inhibitors, primary screen, counter-screen for PP5 inhibitor project, biochemical, fluorescence, OMFP substrate, single point; purified PP1alpha; 320,000 compounds, 0.9% hits; Serine/threonine-protein phosphatase PP1-alpha catalytic subunit (Homo sapiens), P62136; AID 2235, 2010; inhibition, % at 6.7 µM;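 active = inhibition above the mean inhibition of all tested compounds plus 3 SD, computed separately for each screening campaign, cut at about 15% in these data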
STK33 inh: inhibitors of purified STK33 kinase, primary screen, biochemical, ADP-Glo luminescence, homogeneous, cell-free. Serine/threonine-protein kinase 33 (Homo sapiens), Q9BYT3. MBP phosphorylation. inhibition, % at 10 µM. 320,000 compounds, 0.073% hits. AID 2661, 2010;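 active = inhibition at or above 25%, using the most active replicate where run in duplicate; inactive = inhibition below 25%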
Target sequence (Q9BYT3 whole entry, looked up): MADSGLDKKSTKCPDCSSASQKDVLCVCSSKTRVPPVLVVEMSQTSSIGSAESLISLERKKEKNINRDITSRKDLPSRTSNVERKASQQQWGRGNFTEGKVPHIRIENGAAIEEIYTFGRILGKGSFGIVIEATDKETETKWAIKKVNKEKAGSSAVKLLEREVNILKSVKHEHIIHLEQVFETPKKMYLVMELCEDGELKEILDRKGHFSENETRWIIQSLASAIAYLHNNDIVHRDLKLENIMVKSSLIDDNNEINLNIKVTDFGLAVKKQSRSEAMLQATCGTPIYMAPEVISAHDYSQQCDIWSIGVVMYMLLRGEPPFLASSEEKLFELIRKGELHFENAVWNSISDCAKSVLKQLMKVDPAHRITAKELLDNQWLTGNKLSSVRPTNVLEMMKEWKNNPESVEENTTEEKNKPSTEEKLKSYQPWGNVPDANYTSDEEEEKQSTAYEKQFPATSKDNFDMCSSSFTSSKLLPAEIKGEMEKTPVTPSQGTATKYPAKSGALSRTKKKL
PP5 inh: PP5 phosphatase inhibitors, primary screen, biochemical, fluorescence | Serine/threonine-protein phosphatase 5 (Homo sapiens), P53041 | purified PP5c, OMFP substrate fluorescence | inhibition, % at 6.7 µM | 320,000 compounds, 0.18% hits;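 active = inhibition above the campaign's mean inhibition across all tested compounds plus 3 SD, cut at about 9.5% in these data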;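 note: 0% = DMSO only and 100% = 100 µM cantharidin control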
HIF activator: HIF pathway transcriptional activators, primary screen, cell-based, U2OS HRE-luciferase, luminescence; U2OS HRE-luciferase reporter; normalized: DMSO 0%, desferrioxamine 100%; activation, % at 7.5 µM (by protocol); 300,000 compounds, 0.32% hits; AID 1910, 2009;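 active = mean activation of at least 10% of the iron chelator positive control signal, with at least half of replicates also reaching 10%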
Dyrk1A ADPGlo: rat Dyrk1A kinase inhibitors, primary screen, biochemical, single point, plate reader; inhibition, % at 12.5 µM; ADP-Glo luminescence, NFATc1 peptide; Dual specificity tyrosine-phosphorylation-regulated kinase 1A (Rattus norvegicus), Q63470; 310,000 compounds, 0.43% hits; in the data active = inhibition above about 50%;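 note: plate controls were vehicle with enzyme for no effect and no enzyme for full effect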
PP1 confirm: PP1 phosphatase inhibitors, confirmation, biochemical, fluorescence, OMFP substrate, triplicate. shares compounds with PP1 counter. purified PP1alpha. inhibition, % at 6.7 µM. 1,900 compounds, 52% hits;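 active = mean PP1 inhibition above a set limit taken from the earlier primary screen, cut at about 15% in these data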
PP5 counter: PP5 phosphatase inhibition by PP1 hits, confirmation, counter-screen for PP1 inhibitor project, biochemical, fluorescence, triplicate. shares compounds with PP1 counter. purified PP5c, OMFP fluorescence. inhibition, % at 6.7 µM. 1,900 compounds, 4% hits. AID 2360, 2010;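 active = mean PP5 inhibition over triplicate wells above about 9.5% taken from the earlier PP1 screen, limit read from the data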
Active calls of the source: *; nt = no result given.

SMILES	PP1 counter	STK33 inh	PP5 inh	HIF activator	Dyrk1A ADPGlo	PP1 confirm	PP5 counter
CC(=O)NC12CC3CC(C1)CC(C(=O)N(C)CC(=O)Nc1cccc(F)c1)(C3)C2	-2.6	-1.1	0.9	nt	3.2	nt	nt
Cc1ccccc1/C=C/c1nc2ccccc2c(=O)[nH]1	20.1*	-0.7	0.0	5.8	2.5	18.0*	-1.6
CC(C)C(=O)NNC(=O)CSc1nnnn1C(C)C	4.8	-0.9	0.5	-1.0	1.5	nt	nt
O=C(NC1CC1)c1ccc(Cl)c(S(=O)(=O)N2CCOCC2)c1	1.1	-1.4	2.2	0.7	-8.2	nt	nt
Cc1cc(C)cc(N=Cc2c(O)c3ccccc3oc2=O)c1	0.9	-2.1	0.6	-0.7	nt	nt	nt
Cc1ccc(S(=O)(=O)CCC(=O)Nc2nc(-c3ccccn3)cs2)cc1	27.2*	-2.3	1.6	nt	2.2	40.3*	2.4
COc1cccc(/C=N/NC(=O)c2ccc(-c3ccccc3)cc2)c1O	22.0*	-0.8	1.8	47.4*	5.6	24.8*	2.0
O=C(COc1ccc([N+](=O)[O-])cc1)Nc1nc(-c2ccccn2)cs1	41.0*	nt	0.8	1.1	9.9	37.0*	-0.3
CCn1cc(C(=O)O)c(=O)c2cc(F)c(N3CCN(S(=O)(=O)c4ccc5c(c4)OCCO5)CC3)cc21	6.5	nt	1.1	1.5	nt	nt	nt
O=C1COc2ccc(C(=O)COC(=O)/C=C/c3ccc(Br)o3)cc2N1	21.9*	6.4	0.8	0.4	nt	25.6*	-1.3
COc1cccc(/C=N/NC(=O)C[n+]2ccccc2)c1O	2.7	-2.3	7.8	-1.3	-0.3	nt	nt
N#Cc1c(SCC(=O)Nc2nccs2)sc2c(O)cc(=O)[nH]c12	26.4*	1.3	0.6	1.6	6.8	1.3	-2.7
O=C(C1=C[C@@H](C2CCCCC2)C[C@@H](OCCCCO)O1)N1CCN(Cc2ccc3c(c2)OCO3)CC1	-0.4	-0.2	3.5	-1.8	10.4	nt	nt
Cc1ccc(-c2nc(CN(Cc3c(C)nn(C)c3C)C(C)C)c(C)o2)o1	-8.9	-1.1	-2.7	-0.1	-0.2	nt	nt
Cc1ccc(OCC(=O)Nc2nc(-c3ccccn3)cs2)c(C)c1	43.1*	5.1	7.2	0.6	4.4	41.5*	-3.2
Cc1cc(C)c2nc(N3C(=O)C(O)=C(C(=O)c4ccco4)C3c3ccc(O)cc3)sc2c1 (stereo not drawn)	33.6*	2.4	3.1	nt	nt	29.7*	2.1
Cc1cc2nc(-c3ccc(SCC(=O)Nc4ccc(S(=O)(=O)N5CCCC5)cc4)nc3)[nH]c2cc1C	34.9*	2.0	0.9	2.1	-1.6	34.2*	-1.8
CC(=O)N1CCN(S(=O)(=O)c2cccc(C(=O)NNC(=O)COc3ccc(F)cc3)c2)CC1	1.2	2.0	-0.1	nt	nt	nt	nt
CCCOc1ccc(C(F)(F)F)cc1NC(=O)CCc1c(C)noc1C	-2.1	-0.5	0.5	nt	nt	nt	nt
COc1cc(/C=C2\SC(=S)N(NC(=O)c3ccccc3O)C2=O)ccc1O	2.0	0.5	3.0	-0.2	16.8	nt	nt
O=C(CSc1nc2ccc(Nc3nc(N4CCCC4)nc(N4CCCC4)n3)cc2s1)NCc1ccco1	18.9*	-0.1	-0.4	-0.4	nt	5.4	2.3
N/C(=N\OC(=O)Cc1cccs1)c1ccc(Cl)cc1	-2.2	-0.7	1.6	-0.8	nt	nt	nt
Cc1cccc(-c2cccc(NC(=O)C3CCCN(C(=O)c4csc(C)n4)C3)c2)c1 (stereo not drawn)	-0.6	-1.4	2.5	2.8	-4.4	nt	nt
CCCCn1c(N)c(N(CCC(C)C)C(=O)CSc2nc3ccccc3n2C)c(=O)[nH]c1=O	nt	nt	nt	nt	0.8	nt	nt
Cc1ccc(Nc2cc(C)nn2-c2nc(C)cc(=O)[nH]2)cc1	26.4*	-0.7	3.4	216.4*	-4.4	20.2*	1.2
SMILES	PP1 counter	STK33 inh	PP5 inh	HIF activator	Dyrk1A ADPGlo	PP1 confirm	PP5 counter
Cc1c(/C=N/n2cnnc2)c2ccccc2n1CCOc1ccc(Cl)cc1	28.6*	0.2	3.5	-0.1	2.5	4.0	-3.4
O=C(Nc1nc(-c2ccccn2)cs1)Nc1ccc(F)cc1F	38.2*	-0.4	2.1	3.2	-4.0	41.9*	-1.0
Cc1cc(C)c2nc(N3C(=O)C(O)=C(C(=O)c4ccco4)C3c3cccc(O)c3)sc2c1 (stereo not drawn)	34.2*	-0.8	2.5	nt	nt	26.5*	1.7
CC(C)C(=O)NC(c1ccc(Cl)cc1Cl)c1ccc2cccnc2c1O (stereo not drawn)	26.9*	0.2	1.6	79.6*	3.0	19.7*	-3.1
Cc1ccc(/C(N)=N/OC(=O)Cc2cccs2)cc1	-2.4	0.4	0.9	5.4	6.4	nt	nt
COc1ccc(C2NCCc3c2[nH]c2ccccc32)cc1CSc1nc2ccccc2s1 (stereo not drawn)	18.8*	-1.7	4.1	-0.4	-2.3	-11.4	1.9
O=[N+]([O-])c1ccc(OCCCCCN2CCOCC2)cc1	-1.8	-1.8	-1.4	0.8	-6.3	nt	nt
Cc1cccc(C)c1NC(=O)CN(C)S(=O)(=O)c1ccc(-c2ccc(=O)[nH]n2)s1	8.6	3.3	-4.8	-1.1	-4.8	nt	nt
CC1=Nc2ccccc2N=C(NC(=O)/C=C/C(=O)O)C1c1ccccc1 (stereo not drawn)	0.3	-2.3	-1.1	2.6	-0.8	nt	nt
CC(=O)Nc1ccc(NC(=O)COC(=O)c2ccc(S(=O)(=O)N(C)c3ccccc3)cc2)cc1	nt	nt	nt	nt	0.5	nt	nt
CCCCCCN(C(=O)CCCCCN1C(=O)NC(c2ccc(-c3ccccc3)cc2)C(C(=O)OCc2ccccc2)=C1C)C(C(=O)NCCCC)c1ccc(OCC(=O)OC)cc1 (stereo not drawn)	30.1*	-0.9	-1.0	0.4	nt	19.9*	-2.1
CCC1(c2ccccc2)NC(=O)N(CC(=O)Nc2cc(S(=O)(=O)N3CCCCC3)ccc2OC(C)C)C1=O (stereo not drawn)	18.3*	-0.9	0.3	0.6	nt	2.4	4.0
Cc1ccc(S(=O)(=O)N2CCN(c3nc(CN4CCCC4)nc4sc(C)c(C)c34)CC2)cc1	18.9*	0.5	-1.7	nt	-0.3	4.1	-0.1
COC(=O)c1ccc(COc2ccc(/C=N/Nc3nc(C)cc(=O)[nH]3)cc2)cc1	6.0	-1.9	2.6	0.4	12.1	nt	nt

Screening results (PubChem)
